Results on 48 sequences are retold here after paper PMC7819943, “Rice protein-binding microarrays: a tool to detect cis-acting elements near promoter regions in rice”.

Over roughly 68,000 sequences, “fluorescence intensity (a.u.)” has its median near 9,100; the highest 2% begin near 16,000. The sample holds the highest values, similar sequences and a random draw of the others, so the mix is not that of the screen.

Chain of OsWRKY34 (Q0JBA9 entry or part of it): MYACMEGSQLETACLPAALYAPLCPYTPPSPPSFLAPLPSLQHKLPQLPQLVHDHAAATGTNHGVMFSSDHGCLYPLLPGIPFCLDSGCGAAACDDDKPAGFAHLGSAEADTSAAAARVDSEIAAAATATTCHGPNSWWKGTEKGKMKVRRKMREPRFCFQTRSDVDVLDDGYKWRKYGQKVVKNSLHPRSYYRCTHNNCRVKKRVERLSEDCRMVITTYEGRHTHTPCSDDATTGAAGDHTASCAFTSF

For this assay, the target named is OsWRKY34 (Oryza sativa, UniProt Q0JBA9 1-250). Nature of the assay: protein-binding microarray (RPBM); PBS, 2% BSA, 51.3 ng/ul salmon testes DNA, 50 uM zinc acetate, 200 nM TF, 25 C, 1 h; high values mean tight binding. Particulars: protein: recombinant; tags: N-terminal polyhistidine and DsRed monomer fusion (pET32a); label: CyDye5-dUTP incorporated in the synthesized complementary strand; 3' TTTTT single-stranded linker to array surface; dsDNA, one strand shown. An outline of the steps:
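The binding signal for each feature is its fluorescence intensity in arbitrary units. An Axon 4000B scanner was used to read a custom Agilent array that had been made double-stranded with Cy5-dUTP primer extension, blocked with 2% BSA, incubated at 25 °C for 1 h with 200 nM protein in PBS, 2% BSA, salmon testes DNA and 50 µM zinc acetate, and washed. The protein was an N-terminal polyhistidine–DsRed transcription factor fusion from E. coli BL21-CodonPlus, purified on Ni–NTA.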
For “TGTTGTTGCCGGAATGTGTGTGTGTGCGTGTGTGTGTGTGCGGAGTCACCTAGTGCAG”, the binding signal is 8720 fluorescence intensity (a.u.). Under “TTCTTTTGTTGTCCAATTCATTTCCATTTCTTGCCGTTTTCGGAGTCACCTAGTGCAG” stands 8320 fluorescence intensity (a.u.); under “CCTCCATTCTTCAGTTTTAATGCATCCTCTTCATCACTTCCGGAGTCACCTAGTGCAG”, 11800 fluorescence intensity (a.u.). With “GGGGTGTTTGGTTGAGGGGTGGGTGGGATGGATTGGTCCTCGGAGTCACCTAGTGCAG”, the binding signal is 32300 fluorescence intensity (a.u.). Under “GAATTGTTGACCACGTGTTTCTGTTTGGACTCCTTTTTTTCGGAGTCACCTAGTGCAG” stands 16400 fluorescence intensity (a.u.). For “TTGTTTGCACCGGTTTTGACAGTTCAGGGATCGGTTGTATCGGAGTCACCTAGTGCAG”, the binding signal was 8200 fluorescence intensity (a.u.). Under “TTCCTATGTTTTTCCTGTGTTTTGTAATTCTCTGTTTTACCGGAGTCACCTAGTGCAG” stands 10600 fluorescence intensity (a.u.). Regarding “CCAACCACTCCATCATCATTCGCAATCCAATCTCGCTCTTCGGAGTCACCTAGTGCAG”, the binding signal is 9230 fluorescence intensity (a.u.).

With “ACGTCCAAATCACATTATATCAGTTCCTGTTTGTAACCGCCGGAGTCACCTAGTGCAG”, the binding signal is 8550 fluorescence intensity (a.u.). Under “CTTTTTATCTCAAATTTGAAAACTTTCAACTTGGATTTGACGGAGTCACCTAGTGCAG” stands 8520 fluorescence intensity (a.u.). As for “TTATCAAATTCCGATCAAATCATTCCTCGTCGGCGTCCATCGGAGTCACCTAGTGCAG”, the binding signal was 8880 fluorescence intensity (a.u.). Under “CCCTTTGTCCTGCAGTACGTTTTTCCTTGCATTTTTCTTTCGGAGTCACCTAGTGCAG” stands 19700 fluorescence intensity (a.u.); under “CCTGTAATACTCTCTCCGTCTATAAATATTTGACGCCGTTCGGAGTCACCTAGTGCAG”, 8560 fluorescence intensity (a.u.). On to “TGTGTTGGATCGGTTGGACGCGCTCACTCGGTTTGGTTTGCGGAGTCACCTAGTGCAG”, for which the binding signal is 9730 fluorescence intensity (a.u.). In the case of “TAGGGAGGGTTGTGGGGAGGGGAGCTGTGGCCGCAATGTCCGGAGTCACCTAGTGCAG” it was 19400 fluorescence intensity (a.u.); in that of “ATGTGATTAAATGGAGGGTTTTCGGGGAGGGTTTTCGGGGCGGAGTCACCTAGTGCAG”, 24100 fluorescence intensity (a.u.); in that of “ACACACTACTACTACTCTTCTCCCTCTCCATCTCTTCCCTCGGAGTCACCTAGTGCAG”, 8320 fluorescence intensity (a.u.). Under “GATGCCATTTTTAAACAATTCCATGCCTTGTTTCCATTTCCGGAGTCACCTAGTGCAG” stands 13400 fluorescence intensity (a.u.); under “TCCCTCCCGTCTCGTCTCCGCTCATTGCGCCATCTCGCGCCGGAGTCACCTAGTGCAG”, 8660 fluorescence intensity (a.u.). Regarding “GTGTTGTGGTTTACTGAATTGATGTTTGGCTTAAGTGATGCGGAGTCACCTAGTGCAG”, the binding signal is 11800 fluorescence intensity (a.u.). In the case of “GGAGGTGGGGAGGGGAGGAGAGGGGAAGAAGGAAGAAAAACGGAGTCACCTAGTGCAG” it was 13300 fluorescence intensity (a.u.). Under “CGCCGTTGACTTTTTAAAATTTGTTTGACCGTTCGTCTTACGGAGTCACCTAGTGCAG” stands 30700 fluorescence intensity (a.u.); under “TGCACAAAGGTTATGCGATATCGACGGTATATTTCCACAACGGAGTCACCTAGTGCAG”, 9520 fluorescence intensity (a.u.). In the case of “TACGCTGTGATCCCCGTCTTCAATTTCTCGTTCGCTCTCACGGAGTCACCTAGTGCAG” it was 12800 fluorescence intensity (a.u.); in that of “TCGGCTTGGTGGGGCTGGAGAACGTCTTTTCTCAATTGTGCGGAGTCACCTAGTGCAG”, 22000 fluorescence intensity (a.u.). For the sequence “TTGGCGGTGGAGGCGGTGGTGGCTTTGGAGGAGACGGTGGCGGAGTCACCTAGTGCAG”, the binding signal is 8650 fluorescence intensity (a.u.). Take “CGTACGCGCCCACGCCCACTCCCACGCCTTCGCGCGCGCGCGGAGTCACCTAGTGCAG”: the binding signal is 9220 fluorescence intensity (a.u.). “AAAGGTGGTGGTAGGGGATAGATCCGGGGCGGGCGGCATGCGGAGTCACCTAGTGCAG”: the binding signal was 23400 fluorescence intensity (a.u.). Under “GGCGGGCGCGGTGGAGGCGGGGAGGAAGGGGAGCGGAGGTCGGAGTCACCTAGTGCAG” stands 9390 fluorescence intensity (a.u.); under “CAAAAACACTCCACATATTTTTCCTTTTAGTTACGTAATTCGGAGTCACCTAGTGCAG”, 9500 fluorescence intensity (a.u.); under “ACCCGCTTCTCGTCTCCTCGTCTCCTCGTTCGTCTCTCGCCGGAGTCACCTAGTGCAG”, 18000 fluorescence intensity (a.u.). “ATGAGTATATATAAGCTTAGTCTCTTTTCTTTTCTTTCTTCGGAGTCACCTAGTGCAG”: the binding signal was 8940 fluorescence intensity (a.u.). In the case of “CCTGTTACCTGTTTGGCTGACTTGGTCAAACACAACTCACCGGAGTCACCTAGTGCAG” it was 9460 fluorescence intensity (a.u.). On to “AGGGGAGGTAGGTAAGAAGATTGAACAGTGGAGGGTTGTACGGAGTCACCTAGTGCAG”, for which the binding signal is 9840 fluorescence intensity (a.u.). Under “TAAATCCACGACCCTTCAGCTATCTATCTCAGCTCCAATCCGGAGTCACCTAGTGCAG” stands 8170 fluorescence intensity (a.u.); under “AGCTATATTACTCACCTTCTCTCTTTAAGCCTGTCTAGTACGGAGTCACCTAGTGCAG”, 10300 fluorescence intensity (a.u.). In the case of “GACCTGAAGTTCTCGTTGTGTTGGCCTGCGTTTTTATCTGCGGAGTCACCTAGTGCAG” it was 16800 fluorescence intensity (a.u.); in that of “GTTCTGGTTGGGATCGATTTCTTCTTCCCCTTTGTTGCTTCGGAGTCACCTAGTGCAG”, 9700 fluorescence intensity (a.u.); in that of “CAGTGTAGGGGAGAGAGAGAGAGAGTGGGGTAGAGGGATGCGGAGTCACCTAGTGCAG”, 8980 fluorescence intensity (a.u.). Take “ATACTAGTCCATTCGAGTTGAAACGTTCAGTGAACAGCTACGGAGTCACCTAGTGCAG”: the binding signal was 8030 fluorescence intensity (a.u.).

As to “GGGTGGGTTGATTTGATAGACTTCTTTTGCTTTTGATAAACGGAGTCACCTAGTGCAG”, the binding signal was 29100 fluorescence intensity (a.u.).

Regarding “TATGATATGTGTGCCTCAGTTGTTGTGCTTGCTGATGTGTCGGAGTCACCTAGTGCAG”, the binding signal was 9730 fluorescence intensity (a.u.).

On to “TGAGTTGTTTTGTTGATAGGTATAGATATGAATCGAATTACGGAGTCACCTAGTGCAG”, for which the binding signal is 8950 fluorescence intensity (a.u.).

For the sequence “AGGTGGAGGCGCCGGTGTGGGTGGTGGAGCGGGAGGAGGTCGGAGTCACCTAGTGCAG”, the binding signal is 8610 fluorescence intensity (a.u.). Turning to “GCCATGTGACTAGACCGAGCTAGCTCGCTCGATCGATCTCCGGAGTCACCTAGTGCAG”, the binding signal was 8510 fluorescence intensity (a.u.). In the case of “TCCAGTTTTGGTCTGGGTGATGTGTCATGTTCTGATTGGCCGGAGTCACCTAGTGCAG”, the binding signal is 8180 fluorescence intensity (a.u.). Turning to “TGATTTTTTGACAAACATTTGACCTTTCGTCTTATTTAAACGGAGTCACCTAGTGCAG”, the binding signal was 8620 fluorescence intensity (a.u.). Take “GAAAGATTTTCACCGTTTGGGTAGGTTGGGGATGGGATGACGGAGTCACCTAGTGCAG”: the binding signal is 11400 fluorescence intensity (a.u.).
